PubChem BioAssay (Tox21)
Where “and” joins values, the source holds several entries; their conditions need not be identical. Equal entries are not always repeated. Inconclusive results are not listed. More than one record can exist for a structure, and the calls need not agree. Calls of active or inactive are those of the source. Unless noted, the call rests on the fitted dose curve; in most records, active means well fitted curve in the direction sought with a large enough effect in the repeat runs; inconclusive means weak or mixed curves; inactive means no such curve, though single readings can be large; an effect the other way counts as inactive or inconclusive.

How the values were obtained:
[1] = qHTS assay to identify aromatase inhibitors - cell viability counter screen (AID 743084);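 further: cells stimulated with testosterone during compound exposure; nearly all actives have a fitted effect of over 55% in size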; further: potency means the concentration at half of the fitted maximal effect
[2] = target: Aryl hydrocarbon receptor (Homo sapiens) (UniProt P35869); assay: qHTS assay to identify small molecule that activate the aryl hydrocarbon receptor (AhR) signaling pathway (AID 743085); further: nearly all actives have a fitted effect of over 15% in size; further: potency means the concentration at half of the fitted maximal effect;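 on activation: HG2L7.5c1 human HepG2 liver cells with stably integrated DRE-driven firefly reporter; series mostly up to about 70 µM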
Sequence of Aryl hydrocarbon receptor (Homo sapiens) (P35869 whole entry, looked up): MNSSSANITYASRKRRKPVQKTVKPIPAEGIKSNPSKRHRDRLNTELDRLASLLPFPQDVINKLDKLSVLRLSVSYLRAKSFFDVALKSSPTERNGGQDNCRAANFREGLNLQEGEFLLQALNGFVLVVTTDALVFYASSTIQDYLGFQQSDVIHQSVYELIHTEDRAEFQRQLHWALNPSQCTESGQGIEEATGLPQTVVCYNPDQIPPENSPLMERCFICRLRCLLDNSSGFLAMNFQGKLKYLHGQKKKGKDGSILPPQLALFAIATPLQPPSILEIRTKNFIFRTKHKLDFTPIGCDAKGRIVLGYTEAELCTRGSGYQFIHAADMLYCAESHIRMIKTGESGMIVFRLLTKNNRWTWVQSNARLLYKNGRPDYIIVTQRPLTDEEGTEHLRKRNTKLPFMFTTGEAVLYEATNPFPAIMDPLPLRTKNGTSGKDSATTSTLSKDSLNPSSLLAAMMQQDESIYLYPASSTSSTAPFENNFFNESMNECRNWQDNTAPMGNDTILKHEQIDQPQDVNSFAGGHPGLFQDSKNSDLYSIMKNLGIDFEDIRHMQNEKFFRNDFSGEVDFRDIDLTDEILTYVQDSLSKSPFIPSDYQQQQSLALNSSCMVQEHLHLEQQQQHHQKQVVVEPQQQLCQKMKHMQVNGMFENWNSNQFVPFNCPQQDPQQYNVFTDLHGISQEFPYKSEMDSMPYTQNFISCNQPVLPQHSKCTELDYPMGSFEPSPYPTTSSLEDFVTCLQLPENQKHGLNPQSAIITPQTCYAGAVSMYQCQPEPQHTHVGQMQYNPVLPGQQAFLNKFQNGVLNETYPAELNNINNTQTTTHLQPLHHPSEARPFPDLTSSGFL
Procedure, shortened: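 24 h compound exposure, 37C, HepG2-derived HG2L7.5c1 cells with DRE-responsive luciferase. Readouts: fluorescence viability, then luminescence at room temperature after 30 min.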

[3] = qHTS assay to identify small molecule that activate the aryl hydrocarbon receptor (AhR) signaling pathway - cell viability counter screen (AID 743086);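 further: HepG2 liver cells carrying the AhR DRE luciferase reporter; series mostly up to about 70 µM; nearly all actives have a fitted effect of over 45% in size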
Procedure, shortened: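 HepG2-AhR-luc (HG2L7.5c1) cells, 4000/well, treated 24 h at 37 C with compound; viability measured as CellTiter-Fluor fluorescence after 30 min in the same wells as the luciferase read.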

[4] = qHTS assay to identify small molecule antagonists of the peroxisome proliferator-activated receptor gamma (PPARg) signaling pathway - cell viability counter screen (AID 743194); further: nearly all actives have a fitted effect of over 55% in size
Procedure, shortened: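 Cytotoxicity counter screen in PPARg-bla HEK293H cells, same wells as reporter assay. Compounds plus 50 nM rosiglitazone (final) for 17 h at 37 C, then viability read by CellTiter-Glo luminescence.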

[5] = qHTS assay for small molecule agonists of the antioxidant response element (ARE) signaling pathway - cell viability counter screen (AID 743203; calls by dose curve; further: nearly all actives have a fitted effect of over 55% in size)
Procedure, shortened: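 Seeded at 2,000 cells/well, ARE-bla HepG2 cells were incubated 5 hrs before compound addition. After 16 hrs of treatment at 37C with 5% CO2, CellTiter-Glo reagent was added and luminescence read 30 min later.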

[6] = qHTS assay for small molecule activators of the heat shock response signaling pathway - cell viability counter screen (AID 743209); further: nearly all actives have a fitted effect of over 50% in size
Procedure, shortened: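 First, HSE-bla HeLa cells were seeded at 1500 cells/well and kept overnight at 37 C. Next, compounds were pinned in and incubated 5 h. After the FRET substrate step, CellTiter-Glo was added and luminescence read 30 min later.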

[7] = qHTS assay for small molecule activators of the heat shock response signaling pathway (AID 743210; active means well fitted activation curve with a large enough effect in the signal ratio in the repeat runs, with a control signal flat, not every such curve was filed as active; the % refers to the signal ratio;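 further: HeLa cells with beta-lactamase reporter driven by heat shock elements; series mostly up to about 63 µM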)
Procedure, shortened: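 Quantitative high-throughput format using an engineered HeLa line in which heat shock response elements drive beta-lactamase; after 5 h with compound, cells received a B/G FRET substrate and fluorescence was read.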

[8] = target: Peroxisome proliferator-activated receptor delta (Homo sapiens) (UniProt Q03181); assay: qHTS assay to identify small molecule agonists of the peroxisome proliferator-activated receptor delta (PPARd) signaling pathway (AID 743212; calls by dose curve)
Sequence of Peroxisome proliferator-activated receptor delta (Homo sapiens) (Q03181 whole entry, looked up): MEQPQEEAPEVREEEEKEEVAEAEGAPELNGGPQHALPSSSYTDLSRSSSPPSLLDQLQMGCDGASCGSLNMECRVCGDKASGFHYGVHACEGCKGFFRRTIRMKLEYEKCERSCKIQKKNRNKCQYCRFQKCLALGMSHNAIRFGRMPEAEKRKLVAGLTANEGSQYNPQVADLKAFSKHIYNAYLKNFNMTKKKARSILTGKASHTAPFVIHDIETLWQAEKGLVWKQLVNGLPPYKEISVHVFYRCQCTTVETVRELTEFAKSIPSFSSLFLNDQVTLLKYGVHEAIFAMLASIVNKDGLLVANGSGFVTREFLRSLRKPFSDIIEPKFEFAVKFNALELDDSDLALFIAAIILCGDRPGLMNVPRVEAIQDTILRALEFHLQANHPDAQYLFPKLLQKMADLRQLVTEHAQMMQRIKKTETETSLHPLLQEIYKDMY
Procedure, shortened: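 Quantitative high-throughput agonist screen in a HEK293H beta-lactamase reporter line under UAS control. Compounds in DMSO, at 37 C. Fluorescence read after 2 h with FRET substrate at room temperature.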

[9] = qHTS assay to identify small molecule antagonists of the peroxisome proliferator-activated receptor delta (PPARd) signaling pathway - cell viability counter screen (AID 743213); further: nearly all actives have a fitted effect of over 50% in size
Procedure, shortened: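 PPARd-bla HEK293H cells (3000/well) got compound plus 300 nM L165041 agonist for 17 h at 37 C. Viability in the same wells came from CellTiter-Glo luminescence after 30 min at room temperature.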

[10] = target: Peroxisome proliferator-activated receptor delta (Homo sapiens) (UniProt Q03181); assay: qHTS assay to identify small molecule antagonists of the peroxisome proliferator-activated receptor delta (PPARd) signaling pathway (AID 743215; active means well fitted inhibition curve with a large enough effect in the signal ratio in the repeat runs, not every such curve was filed as active; the % refers to the signal ratio;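 further: cells stimulated with agonist L165041 at 300 nM final during compound exposure; series mostly up to about 62 µM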)
Procedure, shortened: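 Inhibition of L165041-driven (300 nM final) PPARd signaling is scored in HEK293H UAS-bla cells. Exposure lasts 17 h at 37 C; beta-lactamase activity is then read by FRET substrate fluorescence after 2 h at room temperature.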

[11] = target: Bile acid receptor (Homo sapiens) (UniProt Q96RI1); assay: qHTS assay to identify small molecule antagonists of the farnesoid-X-receptor (FXR) signaling pathway (AID 743217; active means well fitted inhibition curve with a large enough effect in the signal ratio in the repeat runs, not every such curve was filed as active; the % refers to the signal ratio)
Sequence of Bile acid receptor (Homo sapiens) (Q96RI1 whole entry, looked up): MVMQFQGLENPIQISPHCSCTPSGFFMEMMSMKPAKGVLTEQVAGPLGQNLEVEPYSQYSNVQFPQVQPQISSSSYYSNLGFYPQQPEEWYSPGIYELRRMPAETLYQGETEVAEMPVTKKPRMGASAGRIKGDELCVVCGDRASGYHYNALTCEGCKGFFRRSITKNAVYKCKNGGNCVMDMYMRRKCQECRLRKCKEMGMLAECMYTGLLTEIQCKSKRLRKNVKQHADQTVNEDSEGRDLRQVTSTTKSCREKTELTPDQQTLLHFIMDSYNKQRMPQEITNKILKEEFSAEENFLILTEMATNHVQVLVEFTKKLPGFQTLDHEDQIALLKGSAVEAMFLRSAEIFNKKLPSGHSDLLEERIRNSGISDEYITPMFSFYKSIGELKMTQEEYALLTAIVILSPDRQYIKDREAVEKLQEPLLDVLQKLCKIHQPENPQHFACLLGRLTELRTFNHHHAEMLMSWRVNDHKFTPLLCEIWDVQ
Procedure, shortened: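 Antagonist mode against 50 uM (final) chenodeoxycholic acid stimulation in FXR-bla HEK 293T cells, 16 h at 37 °C. Inhibition detected as reduced beta-lactamase activity via LiveBLAzer B/G FRET fluorescence after 2 h at room temperature.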

[12] = target: Bile acid receptor (Homo sapiens) (UniProt Q96RI1); assay: qHTS assay to identify small molecule agonists of the farnesoid-X-receptor (FXR) signaling pathway (AID 743220; active means well fitted activation curve with a large enough effect in the signal ratio in the repeat runs, not every such curve was filed as active; the % refers to the signal ratio)
Procedure, shortened: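 Beta-lactamase reporter under UAS control in GeneBLAzer FXR HEK 293T cells (5000/well) measured with LiveBLAzer FRET substrate after 2 h at room temperature. Compound exposure lasted 16 h at 37C.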

[13] = target: Vitamin D3 receptor (Homo sapiens) (UniProt P11473); assay: qHTS assay to identify small molecule agonists of the vitamin D receptor (VDR) signaling pathway (AID 743222; calls by dose curve)
Sequence of Vitamin D3 receptor (Homo sapiens) (P11473 whole entry, looked up): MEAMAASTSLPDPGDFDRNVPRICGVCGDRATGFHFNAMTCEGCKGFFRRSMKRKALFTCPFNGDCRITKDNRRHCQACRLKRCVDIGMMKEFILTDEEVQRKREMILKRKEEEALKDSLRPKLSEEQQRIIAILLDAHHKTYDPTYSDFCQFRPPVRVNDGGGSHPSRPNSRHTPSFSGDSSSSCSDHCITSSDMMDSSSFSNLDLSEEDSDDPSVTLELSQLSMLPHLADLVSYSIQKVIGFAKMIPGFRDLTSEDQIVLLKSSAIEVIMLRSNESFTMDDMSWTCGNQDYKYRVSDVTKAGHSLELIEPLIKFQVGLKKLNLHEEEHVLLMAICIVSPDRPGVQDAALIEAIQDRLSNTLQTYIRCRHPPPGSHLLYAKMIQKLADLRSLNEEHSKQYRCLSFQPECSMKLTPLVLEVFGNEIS
Procedure, shortened: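 Quantitative HTS agonist-mode screen: compounds in DMSO were pin-transferred onto VDR-bla cells and incubated 16 h at 37C, 5% CO2. Reporter activity was detected with LiveBLAzer B/G FRET substrate after 2 h at room temperature.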

[14] = target: Vitamin D3 receptor (Homo sapiens) (UniProt P11473); assay: qHTS assay to identify small molecule antagonists of the vitamin D receptor (VDR) signaling pathway (AID 743223; active means well fitted inhibition curve with a large enough effect in the signal ratio in the repeat runs, not every such curve was filed as active; the % refers to the signal ratio)
Procedure, shortened: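 Agonist 1alpha,25-dihydroxyvitamin D3 (3 nM in well) was added with each compound to VDR-bla cells preincubated 4 h. Cells stood 16 h at 37C, then FRET substrate 2 h at room temperature; fluorescence intensity recorded.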

[15] = qHTS assay for small molecule agonists of the antioxidant response element (ARE) signaling pathway (AID 743202; active means well fitted activation curve with a large enough effect in the signal ratio in the repeat runs, not every such curve was filed as active; the % refers to the signal ratio)
Procedure, shortened: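 Agonist mode reporter screen: HepG2 cells with ARE-controlled beta-lactamase are incubated with test compounds for 16 h at 37 C, and beta-lactamase activity is measured as fluorescence of cleaved B/G FRET substrate.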

[16] = qHTS assay to identify small molecule agonists of the peroxisome proliferator-activated receptor delta (PPARd) signaling pathway - cell viability counter screen (AID 743211); further: nearly all actives have a fitted effect of over 55% in size; further: potency means the concentration at half of the fitted maximal effect
Procedure, shortened: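 Luminescent ATP viability assay (CellTiter-Glo, 30 min RT) in UAS-bla HEK293H cells carrying the PPAR delta reporter construct, 3000 cells/well, after a 17 h compound treatment at 37 C.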

[17] = qHTS assay to identify small molecule antagonists of the farnesoid-X-receptor (FXR) signaling pathway - cell viability counter screen (AID 743221; active means well fitted cell-killing curve with a large enough effect in the repeat runs, not every such curve was filed as active; further: nearly all actives have a fitted effect of over 50% in size)
Procedure, shortened: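 In GeneBLAzer FXR-UAS-bla HEK 293T cells stimulated with 50 uM chenodeoxycholic acid (final), compounds acted for 16 h at 37 C. Viability was assessed afterwards by CellTiter-Glo luminescence.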

[18] = target: Peroxisome proliferator-activated receptor gamma (Homo sapiens) (UniProt P37231); assay: qHTS assay to identify small molecule agonists of the peroxisome proliferator-activated receptor gamma (PPARg) signaling pathway (AID 743094; active means well fitted activation curve with a large enough effect in the signal ratio in the repeat runs, not every such curve was filed as active; the % refers to the signal ratio)
Sequence of Peroxisome proliferator-activated receptor gamma (Homo sapiens) (P37231 whole entry, looked up): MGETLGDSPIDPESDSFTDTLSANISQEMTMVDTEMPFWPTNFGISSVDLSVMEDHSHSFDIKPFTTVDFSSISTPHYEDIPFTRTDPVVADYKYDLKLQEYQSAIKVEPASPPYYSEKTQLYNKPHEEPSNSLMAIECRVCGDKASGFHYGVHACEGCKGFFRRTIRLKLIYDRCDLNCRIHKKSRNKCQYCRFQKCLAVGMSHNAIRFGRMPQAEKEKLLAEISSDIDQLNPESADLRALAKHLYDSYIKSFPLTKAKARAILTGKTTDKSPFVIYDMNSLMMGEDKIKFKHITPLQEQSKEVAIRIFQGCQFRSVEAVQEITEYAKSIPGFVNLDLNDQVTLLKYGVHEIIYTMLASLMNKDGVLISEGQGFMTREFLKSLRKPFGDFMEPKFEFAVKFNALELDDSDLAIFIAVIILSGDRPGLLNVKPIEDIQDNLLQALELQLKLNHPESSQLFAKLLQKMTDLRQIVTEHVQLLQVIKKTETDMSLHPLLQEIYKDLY
Procedure, shortened: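 Quantitative HTS agonist mode: stable HEK293H line with UAS-beta-lactamase reporter under PPARg control, 17 h compound exposure at 37C, fluorescence after 1 h FRET substrate loading at room temperature.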

[19] = target: Peroxisome proliferator-activated receptor gamma (Homo sapiens) (UniProt P37231); assay: qHTS assay to identify small molecule antagonists of the peroxisome proliferator-activated receptor gamma (PPARg) signaling pathway (AID 743191; calls by dose curve; further: series mostly up to about 63 µM; nearly all actives have a fitted effect of over 30% in size)
Procedure, shortened: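 GeneBLAzer PPARg UAS-bla HEK293H cells, 5 h post-plating, exposed to compounds 17 h at 37C. LiveBLAzer B/G FRET substrate added for 1 h at room temperature; beta-lactamase reporter read by fluorescence intensity.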

[20] = qHTS assay to identify small molecule agonists of the farnesoid-X-receptor (FXR) signaling pathway - cell viability counter screen (AID 743218); further: nearly all actives have a fitted effect of over 45% in size
Procedure, shortened: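 Cytotoxicity counter-screen run in parallel, same wells: FXR-UAS-bla HEK 293T cells dosed 16 h at 37 C, viability read by CellTiter-Glo luminescence after 30 min at room temperature.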

Measured: Potency

Cc1c(N(C)C)c(=O)n(-c2ccccc2)n1C
not listed: [15] | [16] | [17] | [18] | [19] | [20]
inactive: all other assays above

NC(=O)NO
not listed: [11] | [12] | [18] | [19] | [20]
inactive: all other assays above

COc1ccc(O)cc1
not listed: [7] | [11] | [12] | [15] | [16] | [18] | [19] | [20]
inactive: all other assays above

O=C1OC(c2ccc(O)cc2)(c2ccc(O)cc2)c2ccccc21
inactive: [1] | [3] | [18] | [4] | [5] | [6] | [16] | [9] | [17] | [13] | [14]

C=C(C)OC(C)=O
not listed: [7] | [8] | [10] | [11] | [12] | [15] | [18]
inactive: all other assays above

O=C(O)Cc1cccc2ccccc12
not listed: [7] | [15] | [18]
inactive: all other assays above

CCCCCCCCCCCCCCCCCC(=O)OCC(O)CO (stereo not given)
not listed: [7] | [15] | [16] | [18] | [20]
inactive: all other assays above

Nc1ccc(N=Nc2ccccc2)c(N)n1
43.9 µM (active) and inactive: [16]
active: [1] 27.4 µM and 54.5 µM | [2] 13.3 µM and 13.8 µM and 34.4 µM
not listed: [7] | [11] | [12] | [15] | [17] | [18] | [20]
inactive: all other assays above

O=c1cc[nH]c(=O)[nH]1
not listed: [1] | [2] | [11] | [12] | [16] | [17] | [18] | [19]
inactive: all other assays above

C=CC(=O)NC(C)(C)CS(=O)(=O)O
not listed: [7] | [11] | [12] | [15] | [16] | [18] | [20]
inactive: all other assays above
